Test [1] can be described thus: qHTS assay for small molecule agonists of the p53 signaling pathway (AID 651631; calls by dose curve; also: nearly all actives have a fitted effect of over 15% in size). In short, it runs like this: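 Agonist mode screen using a stably integrated beta-lactamase gene under p53 response elements in HCT-116 cells. Compound exposure lasts 16 h at 37 °C; fluorescence intensity is measured following 2 h FRET substrate loading.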
Test [2] in a line: qHTS assay for small molecules that induce genotoxicity in human embryonic kidney cells expressing luciferase-tagged ATAD5 (AID 651632). Also: nearly all actives have a fitted effect of over 15% in size. The essentials: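 HEK293T cells carrying luciferase-tagged ATAD5 were given compound or DMSO vehicle and incubated 16 hr at 37C, 5% CO2. Luciferase activity was read after 30 min at room temperature with Amplite; a rise signals genotoxic stress.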

A short description of test [3]: qHTS assay for small molecule agonists of the p53 signaling pathway - cell viability (AID 651633; calls by dose curve;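 also: p53RE-bla HCT reporter cells with a stable beta-lactamase p53 reporter; series mostly up to about 83 µM; nearly all actives have a fitted effect of over 30% in size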). In short, it runs like this: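 p53RE-bla cells, seeded at 4,000 per well and rested 5 h at 37 C/5% CO2, received compounds in DMSO for 16 h at 37 C. CellTiter-Glo was then added, and luminescence was read after 30 min at room temperature to gauge cytotoxicity.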
In general terms: Quantitative high-throughput screening tests each substance at several concentrations.

Test [4] is described as follows: qHTS assay for small molecules that induce genotoxicity in human embryonic kidney cells expressing luciferase-tagged ATAD5 - cell viability (AID 651634; calls by dose curve; also: nearly all actives have a fitted effect of over 25% in size; also: potency is read from the fitted curve at half-maximal effect). The essentials:
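HEK293T cells carrying luciferase-tagged ATAD5, 2,000 cells/well, exposed to compound for 15.5 hr at 37C. Viability read as live-cell protease activity by CellTiter-Fluor fluorescence after 30 min at 37C.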

A short description of test [5]: qHTS assay for small molecule disruptors of the mitochondrial membrane potential - cell viability (AID 720634; calls by dose curve;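 also: human HepG2 liver cancer cells; series mostly up to about 83 µM; nearly all actives have a fitted effect of over 20% in size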). The essentials: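 HepG2 cells, 2,000 per well, attached overnight, then treated 1 hr at 37 C, 5% CO2. Viability read as ATP by CellTiter-Glo luminescence after 30 min at room temperature. Read in the same wells as the m-MPI membrane-potential dye assay.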

Test [6] is described as follows: qHTS assay to test for compound auto fluorescence at 590 nm (red) in HepG2 cells (AID 720674). In short, it runs like this: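 Intrinsic compound fluorescence in the red window (Ex/Em 540/590 nm) is measured in attached HepG2 cells exposed for 1 hr, DMSO vehicle as baseline, benchmarked to Rose Bengal sodium.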
Test [7] in a line: qHTS assay to test for compound auto fluorescence at 535 nm (green) in HepG2 cells (AID 720675).
Test [8] can be described thus: qHTS assay to test for compound auto fluorescence at 460 nm (blue) in HEK293 cells (AID 720678). The essentials: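 HEK293, 2,000 cells/well, 10% dialyzed FBS; attach 4-5 hr 37C; pin compound or DMSO; o/n 37C/5% CO2; fluorescence 405/460 nm; triamterene-equivalent units.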
Test [9] in a line: qHTS assay to test for compound auto fluorescence at 590 nm (red) in HEK293 cells (AID 720679). The essentials: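 Intensity at 540nm excitation and 590nm emission is reported as Rose Bengal sodium-equivalent autofluorescence. Measurements followed overnight exposure (37C, 5% CO2) of HEK293 cells, 2,000 per well, to 23 nL compound.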
Test [10] can be described thus: qHTS assay for small molecule disruptors of the mitochondrial membrane potential (AID 720635). In short, it runs like this: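 HepG2 cells (2,000/well) attached overnight at 37C, then took compound for 1 hr at 37C, 5% CO2. Mito-MPS dye was added for 30 min; fluorescence was read at 490/535 nm (monomers) and 540/590 nm (aggregates).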

Values without a mark were called inactive. Inconclusive results are not listed. The source made the active and inactive calls. Unless noted, calls follow the shape of the dose curve; as a rule, active = well fitted curve in the direction sought with a large enough effect in the repeat runs; inconclusive = weak or mixed curves; inactive = no such curve, though single readings can be large; an effect the other way counts as inactive or inconclusive.
% is scaled to controls: 0 for no effect and ±100 for the full control effect.

As to `Cc1cc(OI)c(C(C)C)cc1-c1cc(C(C)C)c(OI)cc1C`, the Potency result in test [1], in [2], in [3], in test [4], in [5] and in [8] was “inactive” in each case. The result in test [6], in [7] and in [9] was inactive.

For the molecule `CCCCCCCCCCCC[N+](C)(C)CC(=O)[O-]`, the Potency result in test [1], in [2], in test [3], in [4], in [5] and in test [8] was “inactive” in each case. In addition, the call in test [6], in test [7] and in [9] was inactive.

With `Cc1nc2ccccc2s1`, the Potency result in test [1], in test [2], in [3], in test [4], in [5] and in test [8] was “inactive” in each case. In addition, the result in test [6], in test [7] and in test [9] was inactive.

For the molecule `CO[C@H]1C=CO[C@@]2(C)Oc3c(C)c(O)c4c(O)c(c5c(c4c3C2=O)=NC2(CCN(CC(C)C)CC2)N=5)NC(=O)/C(C)=C\C=C/[C@H](C)[C@H](O)[C@@H](C)[C@@H](O)[C@@H](C)[C@H](OC(C)=O)[C@@H]1C`, the Potency entry in test [1], in [2], in test [3], in test [5] and in [8] was “inactive” each time. Besides, the Potency in [4] was 53.3 µM (active). The result in test [6], in test [7] and in [9] was inactive.

Consider `CC1(C)C(=O)N(Br)C(=O)N1Cl`, for which the Potency entry in test [1], in [2], in test [3], in test [4], in [5] and in test [8] was “inactive” in each case. Besides, the molecule was classed as inactive in [6], in test [7] and in test [9].

Turning to `CCn1nc(C)c2c1C(=O)NCC(c1ccc(O)cc1)=N2`, the Potency result in test [1], in test [2], in test [3], in [4], in [5] and in [8] was “inactive” throughout. For the same molecule, the molecule was called inactive in test [6], in test [7] and in [9].

In the case of `O=C(O)Cc1ccc(-c2ccccc2)cc1`, the Potency result in test [1], in test [2], in test [3], in [4], in [5] and in [10] was “inactive” throughout. In [6], the fluorescence, relative to Rose Bengal was 0.37% [at 18.6 µM]. Besides, in test [9], the fluorescence, % of fluorescent control was -0.147% [at 18.6 µM].

In the case of `COCC(O)CO` (stereo not drawn), the Potency result in test [1], in test [2], in test [3], in test [4], in [5] and in [8] was “inactive” each time. In addition, the outcome in test [6], in [7] and in test [9] was inactive.

For `NCC1CCCC(CN)C1` (stereo not drawn), the Potency result in test [1], in test [2], in test [3], in test [4], in test [5] and in [8] was “inactive” in each case. Besides, the molecule was called inactive in test [6], in test [7] and in test [9].

With `C/C=C(\C)C(=O)OCCC(C)CCC=C(C)C` (stereo not drawn), the Potency result in [1], in test [2], in test [3], in test [4], in [5] and in test [8] was “inactive” each time. Further, the call in [6], in test [7] and in [9] was inactive.

For the molecule `CCCCC(CC)COC(=O)COc1ccc(Cl)cc1C` (stereo not drawn), the Potency entry in [1], in test [2], in [3], in test [4], in [5] and in test [8] was “inactive” throughout. The outcome in [6], in test [7] and in test [9] was inactive.

In the case of `CCCCCCOC(=O)C(C)C`, the Potency result in [1], in [2], in test [3], in test [4], in test [5] and in test [8] was “inactive” each time. Moreover, the outcome in test [6], in test [7] and in test [9] was inactive.

As to `CN1CCN(CCCN2c3ccccc3Sc3ccc(S(=O)(=O)N(C)C)cc32)CC1`, the Potency result in test [1], in test [2], in [3], in test [4] and in [5] was “inactive” in each case. Further, the fluorescence, relative to Rose Bengal in [6] is -0.708% [at 18.6 µM]. For the same molecule, the fluorescence, % of fluorescein control in test [7] is -0.102% [at 18.6 µM]. Also, the fluorescence, % of triamterene in [8] was 0.42% [at 18.6 µM]. Also, the fluorescence, % of fluorescent control in test [9] was 0.005% [at 18.6 µM].

As to `Cc1ccccc1N1C(=O)c2cc(S(N)(=O)=O)c(Cl)cc2NC1C` (stereo not drawn), the Potency entry in test [1], in test [2], in test [3], in test [4], in [5] and in test [8] was “inactive” throughout. Moreover, the outcome in test [6], in test [7] and in [9] was inactive.

As to `C=CC(C)=CCC=C(C)C`, the Potency result in [1], in test [2], in test [3], in test [4], in [5] and in [8] was “inactive” each time. Further, the result in test [6], in test [7] and in test [9] was inactive.

Take `O=C(NCCCN1CCOCC1)c1ccc(Cl)cc1`: the Potency entry in test [1], in test [2], in test [3], in test [4], in test [5] and in test [8] was “inactive” in each case. Besides, the molecule was called inactive in [6], in test [7] and in test [9].

For the molecule `CCOC(=O)/C=C/C(=O)O`, the Potency entry in test [1], in [2], in [3], in test [4], in test [5] and in test [10] was “inactive” in each case. In addition, the molecule was classed as inactive in test [6] and in test [9].

Take `CCCCOC(=O)CCS`: the Potency result in test [1], in test [2], in test [3], in test [4], in test [5] and in test [8] was “inactive” in each case. Also, the outcome in test [6], in test [7] and in [9] was inactive.

As for `O=C(OCCOCCO)c1ccccc1Nc1cccc(C(F)(F)F)c1`, the Potency entry in test [1], in [2], in test [3], in [4] and in [5] was “inactive” in each case. The fluorescence, relative to Rose Bengal in test [6] was -0.199% [at 18.6 µM]. Also, the fluorescence, % of fluorescein control in test [7] was 0.199% [at 18.6 µM]. Also, the fluorescence, % of triamterene in test [8] is -0.0212% [at 18.6 µM]. Besides, the fluorescence, % of fluorescent control in [9] is 0.0507% [at 18.6 µM].

For the molecule `Nc1nccs1`, the Potency result in test [1], in test [2], in test [3], in test [4], in test [5] and in test [8] was “inactive” throughout. Also, the call in [6], in test [7] and in test [9] was inactive.

With `O=C(O)c1cccnc1C(=O)O`, the Potency result in [1], in test [2], in test [3], in test [4], in test [5] and in [8] was “inactive” each time. The outcome in test [6], in test [7] and in test [9] was inactive.

Turning to `COc1cc2[nH]c(=O)[nH]c(=O)c2cc1OC`, the Potency entry in test [1], in [2], in test [3], in test [4] and in [5] was “inactive” throughout. Moreover, in test [6], the fluorescence, relative to Rose Bengal is 0.0405% [at 18.6 µM]. In test [7], the fluorescence, % of fluorescein control was -0.0154% [at 18.6 µM]. The fluorescence, % of triamterene in test [8] is -0.031% [at 18.6 µM]. Besides, the fluorescence, % of fluorescent control in test [9] is -0.538% [at 18.6 µM].

Regarding `O=C(O)c1cccc(O)c1`, the Potency result in test [1], in [2], in test [3], in test [4], in test [5] and in [8] was “inactive” in each case. Besides, the molecule was called inactive in test [6], in test [7] and in test [9].

As for `CN(C(=O)C(Cl)Cl)c1ccc(OC(=O)c2ccco2)cc1`, the Potency entry in test [1], in test [2], in test [3], in test [4], in [5] and in test [8] was “inactive” throughout. Also, the molecule was classed as inactive in [6], in test [7] and in [9].

Turning to `CC(C)(C)C(=O)C(Oc1ccc(Cl)cc1)n1ccnc1` (stereo not drawn), the Potency entry in test [1], in test [2], in test [3], in test [4], in [5] and in [8] was “inactive” throughout. Besides, the call in test [6], in test [7] and in test [9] was inactive.

(Values after PubChem BioAssay (Tox21).)
